From PubChem BioAssay (NCI)
“And” between values parts separate entries of the source, which are not always exact repeats. Equal entries are not always repeated. This is part of a sample that, as a whole, favours compounds with a hit. Of some 83,000 tested, about 20% had one in any assay.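 For each line, cells grew in 96-well plates with the test compound present at a single concentration for 48 hours.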 A structure can be active in one record and inactive in another. The source made the active and inactive calls.

tested on: KM12 colon; assay: NCI-60 one-dose screen, 48 h (100 = growth as untreated, 0 = no growth, -100 = all killed); conditions: 10 µM
Description: Growth inhibition of the KM12 human tumor cell line is measured as a screen for anti-cancer activity. Cells are grown in 96 well plates and exposed to the test compound for 48 hours. Compounds are tested at a single concentration, which is 10^-5 M for most compounds. The reported endpoint is percent growth (GI% or GIPRCNT), where numbers from 0 - 100% represent growth inhibition, and numbers from -100% - 0 represent cell death. For example, a value of 40 represents 60% growth inhibition. A value of 0 means no net growth occurred over the course of the experiment. A value of -40 indicates 40% of cells at the beginning of the experiment died by the end of the experiment. A value of -100 means all cells are dead at the end of the experiment.
NCI-60 Human Tumor Cell Lines Screen was performed using the standard one-dose NCI protocol, which is described in more detail at https://dtp.cancer.gov/discovery_development/nci-60/default.htm.
Compounds with GIPRCNT values below 10 were considered active. Activity score was based on GIPRCNT using the following formula: […]
Score is 0 for GIPRCNT values of 100 or above, 50 for GIPRCNT values of 0, and 100 for GIPRCNT values of -100.

Q: For `CC1=C(CN(O)C(N)=O)C2=C(C)C3(CC3)[C@@](C)(O)C(=O)C2=C1`, which growth is on record?
A: The growth was 3.43% (active).

Q: `N#Cc1nc(-c2ccccc2)oc1N1CCC(S(=O)(=O)F)CC1` was tested. Which growth did it give?
A: Its growth is 97.1% (inactive).

Q: For `COc1cc2c(O[C@@H]3OC[C@H](OC(C)=O)[C@H](OC(C)=O)[C@H]3O)c3c(c(-c4ccc5c(c4)OCO5)c2cc1OC)C(=O)OC3`, which growth is on record?
A: The growth was 27.8% (inactive).

Q: With `COc1cc(OC)c(S(=O)(=O)N(CCCl)CCCl)cc1C(=O)/C=C/c1ccc(Cl)cc1` as the compound, how does the growth read?
A: The growth was 23.4% (inactive).

Q: Which growth does the source give for `CC(C)=CCc1c2c(c(O)c3c1O[C@]14C(=C[C@@H]5C[C@H]1C(C)(C)O[C@@]4(C/C=C(/C)C(=O)O)C5=O)C3=O)C=CC(C)(C)O2` here?
A: The growth was -73.4% (active).

Q: With `C/C=C/CC(C)C(O)[C@H](NC(=O)[C@@H]1CCCN1C(=O)C(C)(C)NC(=O)CCCCCCCCC)C(=O)NC(C)(C)C(=O)N[C@@H](CCC(N)=O)C(=O)N[C@H](CCC(N)=O)C(=O)NC(C)(C)C(=O)NC(C)(C)C(=O)N[C@@H](CCC(N)=O)C(=O)N[C@H](CC(C)C)C(=O)N[C@H](CO)CC(C)C` (stereo not given in full) as the compound, how does the growth read?
A: Its growth is -75.9% (active) and -59% (active).

Q: Which growth does the source give for `C=C1[C@@H](C)C2[C@H](Cc3ccccc3)NC(=O)[C@]23[C@H](OC(C)=O)/C=C/[C@@](C)(O)C(=O)[C@@H](C)C/C=C/[C@H]3[C@@H]1O` (stereo not given in full) here?
A: The growth was 62.7% (inactive).

Q: `CCC(C)[C@H]1C(=O)O[C@H](C(C)C)C(=O)N(C)[C@@H](C(C)C)C(=O)O[C@H](C(C)C)C(=O)N(C)[C@@H](C(C)C)C(=O)O[C@H](C(C)C)C(=O)N1C` (stereo not given in full) was tested. Which growth did it give?
A: Its growth is 16.4% (inactive).

Q: For `CC1=C[C@H]2O[C@@H]3C[C@H]4OC(=O)/C=C\C=C\[C@H]([C@@H](C)O)OCC[C@@H](C)[C@H](O)C(=O)OC[C@@]2(CC1)[C@]4(C)[C@]31CO1`, which growth is on record?
A: Its growth is 4.84% (active).

Q: With `Cc1ccc(CNc2nc3ccc(OC/C(=C/F)CN)cc3o2)cn1` as the compound, how does the growth read?
A: The growth was 103% (inactive).

Q: For `C/C=C\C(=O)O[C@@H]1CC2O[C@@H]3C=C(C)C(=O)C[C@]3(C)[C@]1(C)[C@]21CO1`, which growth is on record?
A: Its growth is 3.28% (active).

Q: How did the growth turn out when `COc1cc2c(O[C@@H]3OC[C@H](O)[C@H](O)[C@H]3O)c3c(c(-c4ccc5c(c4)OCO5)c2cc1OC)C(=O)OC3` was run?
A: The growth was 71.6% (inactive).

Q: Which growth does the source give for `CN(CCF)/N=N/c1nc[nH]c1C(N)=O` here?
A: The growth was 58.9% (inactive).

Q: `C[C@@H]1CCC/C=C/[C@H]2C[C@@H](O)C[C@@H]2[C@@H](O)/C=C/C(=O)O1` was tested. Which growth did it give?
A: Its growth is 14.9% (inactive).

Q: For `N#Cc1c(-n2c(Br)c(Br)c3cc(Br)ccc32)[nH]c2c(Br)cc(Br)cc12`, which growth is on record?
A: Its growth is -19.4% (active).

Q: For `CC1=C2C(=C[C@@](C)(COC(=O)c3ccc(S(=O)(=O)F)cc3)[C@@H]2OC(=O)c2ccc(S(=O)(=O)F)cc2)C(=O)[C@](C)(O)C12CC2`, which growth is on record?
A: Its growth is 28.2% (inactive).

Q: Which growth does the source give for `CC1=C(CCC=NNC(N)=O)C2=C(C)C3(CC3)[C@@](C)(O)C(=O)C2=C1` here?
A: The growth was 6.64% (active).

Q: `CCCCCCCCCC(=O)N[C@@](C)(CC)C(=O)N1CCC[C@H]1C(=O)N[C@@H](CC(C)C)C(=O)N[C@@](C)(CC)C(=O)N[C@@H](CCC(N)=O)C(=O)N[C@H](CCC(N)=O)C(=O)NC(C)(C)C(=O)NC(C)(C)C(=O)N[C@@H](CCC(N)=O)C(=O)N[C@H](CC(C)C)C(=O)N[C@H](CO)CC(C)C` was tested. Which growth did it give?
A: Its growth is -90.6% (active) and -93.5% (active).

Q: Which growth does the source give for `COC(=O)[C@H]1[C@@H](O)[C@@]2(O)c3c(OC)cc(OC)cc3O[C@@]2(c2ccc(OC)cc2)[C@@H]1c1ccccc1` here?
A: The growth was 3.23% (active).

Q: Which growth does the source give for `COc1cccc2c1cc([N+](=O)[O-])c1c(C(=O)O)cc3c(c12)OCO3` here?
A: Its growth is 104% (inactive).

Q: Which growth does the source give for `COc1cc(C)c(-c2ccc(OC)c(=O)cc2C)c(OC)c1OC` here?
A: The growth was 6.94% (active) and 109% (inactive).

Q: `CC1=C[C@H]2O[C@@H]3C[C@@H](O)[C@](C)([C@@]2(C)CC1)[C@@]31CO1` was tested. Which growth did it give?
A: The growth was 26.1% (inactive).

Q: `CC(C)(O)/C=C/C(=O)[C@](C)(O)[C@H]1[C@H](O)C[C@@]2(C)[C@H]3CC=C4[C@@H](C[C@H](O)C(=O)C4(C)C)[C@]3(C)C(=O)C[C@]12C` was tested. Which growth did it give?
A: The growth was 42.2% (inactive).

Q: With `C/C=C/CC(C)C(O)[C@H](NC(=O)[C@@H]1CCCN1C(=O)C(C)(C)NC(=O)CCCCCCCCC)C(=O)N[C@@](C)(CC)C(=O)N[C@@H](CCC(N)=O)C(=O)N[C@H](CCC(N)=O)C(=O)NC(C)(C)C(=O)NC(C)(C)C(=O)N[C@@H](CCC(N)=O)C(=O)N[C@H](CC(C)C)C(=O)N[C@H](CO)CC(C)C` (stereo not given in full) as the compound, how does the growth read?
A: The growth was -32.5% (active) and 10.3% (inactive).

Q: `CC1=C2C(=C[C@@](C)(COC(=O)c3ccc(S(=O)(=O)F)cc3)[C@@H]2O)C(=O)[C@](C)(O)C12CC2` was tested. Which growth did it give?
A: The growth was 7.74% (active).

Q: Which growth does the source give for `CC(=O)O[C@@H]1C[C@H]2O[C@@H]3C=C(C)CC[C@]3(C)[C@]1(C)[C@]21CO1` here?
A: The growth was 27.4% (inactive).

Q: With `CC(=O)O[C@@H]1[C@@H]2O[C@H]2[C@@](C)(O)C(=O)[C@@H](C)C/C=C/[C@H]2[C@@H]3O[C@]3(C)[C@@H](C)C3[C@H](Cc4ccccc4)NC(=O)[C@@]312` (stereo not given in full) as the compound, how does the growth read?
A: The growth was 66.6% (inactive).

Q: With `CC1=C2C(=C[C@@](C)(COS(C)(=O)=O)[C@@H]2O)C(=O)[C@](C)(O)C12CC2` as the compound, how does the growth read?
A: The growth was -3.28% (active).

Q: For `O=C(CCCc1ccc(N(CCCl)CCCl)cc1)OCc1ccccc1`, which growth is on record?
A: The growth was 99.7% (inactive).

Q: Which growth does the source give for `CN1C(=O)[C@]23SSC1(C)C(=O)N2[C@H]1Nc2ccccc2C1([C@@]12c4ccccc4N[C@@H]1N1C(=O)C4(C)SS[C@]1(C(=O)N4C)[C@H]2O)[C@@H]3O` (stereo not given in full) here?
A: Its growth is -94.4% (active).

Q: How did the growth turn out when `COc1cc2c(cc1OC)[C@@H]1N(CC2)C(=O)c2ccccc2[C@@]1(C)C(=O)O` was run?
A: The growth was 113% (inactive).

Q: How did the growth turn out when `C/C=C/CC(C)C(O)[C@H](NC(=O)[C@@H]1CCCN1C(=O)C(C)(C)NC(=O)CCCCCCC)C(=O)N[C@@](C)(CC)C(=O)N[C@@H](CCC(N)=O)C(=O)N[C@H](CCC(N)=O)C(=O)NC(C)(C)C(=O)NC(C)(C)C(=O)N[C@@H](CCC(N)=O)C(=O)N[C@H](CC(C)C)C(=O)N[C@H](CO)CC(C)C` (stereo not given in full) was run?
A: Its growth is 119% (inactive) and -53% (active).

Q: Which growth does the source give for `NC1CCc2cc(O)c(O)cc2C1` (stereo not given) here?
A: Its growth is 97.5% (inactive).

Q: Which growth does the source give for `C[C@@H]1C[C@H]2C(=O)O[C@@H](C)C(NC(=O)[C@H](Cc3cc(F)cc(F)c3)NC(=O)Nc3ccc(OS(=O)(=O)F)cc3)C(=O)N3CCC[C@H]3C(=O)N3CCO[C@H](C)[C@H]3C(=O)N[C@@H](CO)C(=O)N2C1` (stereo not given in full) here?
A: The growth was 37.8% (inactive).

Q: For `COC1[C@@H]2C[C@H]3C(C)(C)O[C@@](C/C=C(/C)C(=O)O)(C2=O)[C@]32Oc3c(CC=C(C)C)c4c(c(O)c3C(=O)[C@H]12)C=CC(C)(C)O4` (stereo not given in full), which growth is on record?
A: The growth was -84.3% (active).

Q: How did the growth turn out when `CC1=C(CN(O)C(N)=O)C2=C(C)C3(CC3)[C@](C)(O)C(=O)C2=C1` was run?
A: Its growth is -1.93% (active).

Q: With `CC1=C2C(=C[C@@](C)(C=O)[C@@H]2O)C(=O)[C@](C)(O)C12CC2` as the compound, how does the growth read?
A: The growth was 27.4% (inactive).

Q: Which growth does the source give for `C/C=C/CC(C)C(O)[C@H](NC(=O)[C@@H]1CCCN1C(=O)C(C)(C)NC(=O)CCCCCCCCC)C(=O)N[C@@](C)(CC)C(=O)N[C@@H](CCC(N)=O)C(=O)N[C@H](CCC(N)=O)C(=O)NC(C)(C)C(=O)N[C@@](C)(CC)C(=O)N[C@@H](CCC(N)=O)C(=O)N[C@H](CC(C)C)C(=O)N[C@H](CO)CC(C)C` (stereo not given in full) here?
A: The growth was 108% (inactive) and -60.9% (active).

Q: For `CC1=C[C@H]2O[C@@H]3C[C@H]4OC(=O)/C=C\C=C\[C@H]([C@@H](C)O)OCC/C(C)=C/C(=O)OC[C@@]2(CC1)[C@]4(C)[C@]31CO1`, which growth is on record?
A: The growth was 3.74% (active).

Q: Which growth does the source give for `CC1=C2C(=O)[C@](C)(CO)C=C2C(=O)[C@](C)(O)C12CC2` here?
A: The growth was 31.9% (inactive).
